Source: PubChem BioAssay
SUMO Mot1 rescue: SUMOylation pathway inhibition by Mot1-301 growth rescue | S. cerevisiae Mot1-301 growth rescue, ATP luminescence, 38.5C; percent above DMSO median, 100 means doubled | growth rescue, % at 18.8 µM | actives 1% (n = 320,000) | AID 2716;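 active means every valid replicate shows activation above 250% relative to neutral control wells; inactive means the rest, any valid replicate at or below 250%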;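 further: OY570 slx delta 5 strain wells were the positive control but not used for scaling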
Glyco luc inh: N-linked glycosylation inhibition; D54 ERlucT glycosylation luciferase reporter, 24 h; percent of 100 nM tunicamycin response; actives 0.23% (n = 360,000); reporter increase, % at 12.5 µM;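 active means mean luciferase reporter signal, scaled so untreated is 0 and the glycosylation-blocking control 100, at or above a set limit in every replicate; inconclusive means mean reaches the limit but not every replicate does; inactive means mean below the limit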;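 further: luciferase carries N-glycosylation sites so blocking glycosylation raises the light; 0% = median of neutral control wells and 100% = median of 100 nM tunicamycin wells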
NSD2 HMT inh: NSD2 (human) methyltransferase inhibition; O96028; NSD2 peptide methylation, AlphaScreen, 120 min; inhibition, % at 12.5 µM; actives 0.54% (n = 310,000); in the data active means inhibition above about 50%
CDK5 inh: blocks human CDK5/p35 kinase activity; Q00535+Q15078; Recombinant CDK5/p35, ADP-Glo luminescence, 60 min; inhibition, % at 10 µM; actives 0.01% (n = 330,000);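 active means highest replicate inhibition of at least 50% and at least 75% of replicates reaching 50%; inconclusive means only one of the two criteria met; inactive means both criteria failed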;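 further: plate controls were DMSO neutral control for no effect and GW8510 at 10 µM for full effect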
CASP6 VEID inh: caspase-6 (human) enzyme inhibition. P55212. purified caspase-6, Z-VEID-R110 cleavage fluorescence. inhibition, % at 12.5 µM. actives 0.53% (n = 350,000);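 active means mean inhibition across replicates at least about 35%, with every replicate also reaching that limit, limit read from the data; inconclusive means only one of the two criteria met; inactive means neither criterion met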;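 further: 0% = median of neutral control wells and 100% = no fluorescence left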
ALR inh: human ALR oxidase inhibition via reduced H2O2 | P55789 | purified ALR, DTT oxidation, H2O2 HRP-luminol luminescence | inhibition, % (concentration not given with the values) | actives 3.8% (n = 290,000);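 active means mean replicate inhibition above about 79%, with every replicate also reaching it, limit read from the data; inconclusive means only one of the two criteria met; inactive means mean below limit and not every replicate reaching it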
* marks the source's active call; other numbers are inactive results; ? = inconclusive; / = no result given. In the library only some 3.9% were active in any assay of this set; here they are far more common.

SMILES	SUMO Mot1 rescue	Glyco luc inh	NSD2 HMT inh	CDK5 inh	CASP6 VEID inh	ALR inh
CCCCNC(=O)C1CCN(Cc2ccccn2)CC1	303*	2	4	-2	/	-5
CCCN(CCC)C(=S)NC(=O)c1ccc(-c2ccccc2)cc1	25	15	-3	4	/	99*
CN1c2ccc(Br)cc2[C@@H]2[C@@H](CCN2C(=O)C2CCCCC2)[C@@H]1CO	/	/	/	/	2	/
Oc1ccc(/C=N/Nc2cc(N3CCOCC3)nc(N3CCOCC3)n2)cc1	-11	-8	10	0	/	100*
O=C(CSCCc1ccccn1)Nc1ccccn1	-1	1	2	0	/	98*
CCOc1ccc(-n2ccnc(SCC(=O)Nc3ccc(CC)cc3)c2=O)cc1	10	-1	-1	0	-1	99*
O=C1/C(=C/c2ccc(O)c(O)c2)Oc2cc(O)ccc21	0	2	/	5	30	98*
CC(=O)c1cccc(NC(=O)CSC(=O)c2ccccc2)c1	-7	6	1	0	3	99*
COc1ccccc1C(=O)Nc1ccc2c(c1)OC[C@@H](C)NC[C@@H](C)[C@@H](OC)CN(C)C2=O	/	/	/	/	0	/
O=C(NC1CCN(Cc2ccccc2)CC1)C1COc2ccccc2O1 (stereo unspecified)	273*	-1	2	2	/	-11
O=C(O)c1ccc2nc(-c3ccccc3)sc2c1	134	-13	-2	4	/	/
CN(CCCNC(=O)C1CCC(=O)N1Cc1ccc(F)cc1)c1ccccc1 (stereo unspecified)	-23	1	/	2	-2	99*
CCOC(=O)c1[nH]c2ccc(F)cc2c1N=C(C)N(CC)CC	-2	0	1	0	/	80*
Cc1cc2nc(SCCOC(=O)Nc3ccccc3)nc(C)c2cc1C	5	0	-1	0	/	/
CN1C(=O)CC(C(=O)O)SC1=Nc1cc(Cl)c(O)c(Cl)c1 (stereo unspecified)	-10	2	2	-1	/	99*
C[C@@H]1CCCCO[C@@H](CN(C)Cc2ccc(Cl)c(Cl)c2)[C@@H](C)CN([C@H](C)CO)C(=O)c2cc(NS(C)(=O)=O)ccc2O1	/	/	/	/	-2	/
COc1cc(C=C(C(C)=O)C(C)=O)ccc1O	0	7	-1	1	/	98*
CCOC(=O)c1ccc(NC(=O)CN2C(=O)CN(C(C)=O)C2=S)cc1	370	0	0	-1	0	99*
COc1cccc(C2NC(=S)NC3=C2CCc2ccccc23)c1 (stereo unspecified)	-4	1	2	1	6	-27
COc1ccc(NC(=S)Nc2ccc3cn[nH]c3c2)cc1	-11	1	/	1	4	100*
Cc1onc(-c2ccccc2Cl)c1C(=O)N1CCN=C1SCc1cccnc1	-19	0	/	0	/	99*
CCC(=O)Nc1ccc2c(c1)C(=O)N(C)C[C@H](OC)[C@H](C)CN[C@@H](C)CO2	/	/	/	/	-4	/
O=S(=O)(Nc1ccc(S(=O)(=O)Nc2ccccc2)cc1)c1ccccc1	-7	0	1	-1	/	/
COCC#Cc1ccc2c(c1)O[C@H](CN(C)C)[C@@H](C)CN([C@@H](C)CO)S2(=O)=O	/	/	/	/	-1	/
CCN(CC)CCN1c2ccccc2Sc2ccc3ccccc3c21	-28	0	3	0	-10	98*
SMILES	SUMO Mot1 rescue	Glyco luc inh	NSD2 HMT inh	CDK5 inh	CASP6 VEID inh	ALR inh
COC(=O)c1ccc(C2C(C#N)=C(N)Oc3cc(N)ccc32)cc1 (stereo unspecified)	-12	0	-3	-1	-1	97*
NC(=O)CC(NC(=O)Cc1ccc(Br)cc1)c1ccc(NC2CCCC2)c([N+](=O)[O-])c1 (stereo unspecified)	-1	38*	/	0	/	2
CN1[C@@H]2Cn3c(ccc(-c4ccc(F)cc4)c3=O)[C@H]1[C@@H](C(=O)N1CCCCC1)[C@@H]2CO	/	/	/	/	1	/
COc1ccc2nc(Nc3ccccc3OC)sc2c1	7	-14	-1	0	0	99*
C[C@@H]1CN([C@H](C)CO)C(=O)c2cccc(NS(=O)(=O)c3cccs3)c2O[C@H]1CN(C)S(=O)(=O)c1ccccc1	/	/	/	/	-3	/
CNC[C@H]1Oc2c(NC(=O)Nc3ccc4c(c3)OCO4)cccc2C(=O)N([C@@H](C)CO)C[C@H]1C	/	/	/	/	-3	/
COc1cccc(NC(=O)CN(C)C(=O)CSCC(=O)Nc2ccc(C)cc2)c1	0	-2	-2	-1	1	99*
O=C(Cc1cccs1)N1CCN=C1SCc1ccccc1Cl	-1	-3	/	0	/	/
